Gli-Sufu antag: blocks Gli-Sufu signaling in a luciferase reporter; Sufu-KO-LIGHT fibroblasts, Gli luciferase reporter luminescence; inhibition, % at 5 µM; hit rate 0.74% among 340,000; AID 588413;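 active means inhibition above about 55%, limit read from the data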;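 further: 0% = DMSO-treated cells and 100% = wells with medium but no cells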
KLF5 inhibitor: kruppel-like factor 5 inhibition | DLD-1 KLF5 promoter-luciferase reporter, luminescence | inhibition, % at 5 µM | hit rate 0.23% among 290,000 | AID 1700;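 active means inhibition above a per-plate limit of that plate's mean compound inhibition plus 3 SD, cut at about 60% in these data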;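 further: 0% = DMSO wells and 100% = LY294002 at 200 µM; higher means less KLF5 promoter-driven luciferase light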
Jurkat NFkB inh: lowers PMA/ionomycin-induced NF-kB signal in Jurkat cells | AID 435003 | PMA/ionomycin-induced NF-kB luciferase reporter, luminescence | hit rate 0.53% among 330,000 | inhibition, % at 4 µM; in the data active means inhibition above about 50%
697 NFkB inh: inhibitors of the PMA/ionomycin-induced NF-kB reporter in 697 B cells; AID 435022; inhibition, % at 4 µM; hit rate 0.33% among 330,000; 697 B-cell NF-kB luciferase reporter, 16 h; in the data active means inhibition above about 35%
aSyn 5UTR inh: MLPCN primary screen, SNCA 5' untranslated region; inhibition, % (tested at 7.5 µM); AID 1813; alpha-synuclein 5'UTR reporter, inhibitor activity; hit rate 0.82% among 300,000; in the data active means inhibition above about 60%;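 further: H4 neuroglioblastoma cells stably carrying SNCA 5'UTR luciferase fusion; 0% = DMSO wells and 100% = positive control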
Mdm2-MdmX inh: human Mdm2/MdmX binding inhibition; hit rate 3% among 330,000; SaOS-2 split-luciferase Mdm2/MdmX complementation, luminescence; inhibition, % at 8 µM; AID 485346;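 active means inhibition of at least 50% at 8 µM in the primary screen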
Target sequence (O15151 whole entry, looked up): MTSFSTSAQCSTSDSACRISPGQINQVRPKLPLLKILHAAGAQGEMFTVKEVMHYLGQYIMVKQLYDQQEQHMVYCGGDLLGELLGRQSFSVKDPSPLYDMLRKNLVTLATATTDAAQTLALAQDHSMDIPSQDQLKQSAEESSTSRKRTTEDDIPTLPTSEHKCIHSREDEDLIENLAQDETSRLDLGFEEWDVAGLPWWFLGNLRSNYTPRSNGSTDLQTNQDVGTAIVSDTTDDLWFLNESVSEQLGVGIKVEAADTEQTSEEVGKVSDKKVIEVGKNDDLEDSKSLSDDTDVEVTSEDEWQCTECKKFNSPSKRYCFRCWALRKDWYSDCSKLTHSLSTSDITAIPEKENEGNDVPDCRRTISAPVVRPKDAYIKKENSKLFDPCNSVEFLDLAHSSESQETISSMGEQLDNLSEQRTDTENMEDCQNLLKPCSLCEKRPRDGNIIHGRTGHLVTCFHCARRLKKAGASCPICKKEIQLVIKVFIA
Target sequence (Q00987 whole entry, looked up): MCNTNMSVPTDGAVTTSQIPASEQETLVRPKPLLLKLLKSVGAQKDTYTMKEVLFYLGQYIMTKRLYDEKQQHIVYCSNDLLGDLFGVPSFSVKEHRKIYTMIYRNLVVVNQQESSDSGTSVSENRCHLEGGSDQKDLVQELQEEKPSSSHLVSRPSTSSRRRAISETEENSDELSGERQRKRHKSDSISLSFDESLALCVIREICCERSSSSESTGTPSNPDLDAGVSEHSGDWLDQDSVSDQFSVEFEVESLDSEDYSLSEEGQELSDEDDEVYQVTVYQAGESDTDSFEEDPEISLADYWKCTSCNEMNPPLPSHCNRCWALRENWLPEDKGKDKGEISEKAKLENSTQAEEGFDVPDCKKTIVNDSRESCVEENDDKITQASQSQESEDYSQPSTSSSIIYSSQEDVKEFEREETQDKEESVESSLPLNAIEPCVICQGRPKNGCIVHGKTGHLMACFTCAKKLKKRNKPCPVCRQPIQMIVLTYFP
Jurkat NFkB conf: inhibitors of the PMA/ionomycin-induced NF-kB reporter in Jurkat cells, retest; shares compounds with Jurkat NFkB inh; Jurkat NF-kB luciferase, 16 h; inhibition, % at 4 µM; hit rate 27% among 2,700; AID 435020;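 active means inhibition reaching about 45% at 4 µM in either replicate, limit read from the data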;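 further: plate controls were PMA/ionomycin stimulated DMSO wells for no effect and unstimulated DMSO wells for full effect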
697 NFkB conf: inhibitors of the PMA/ionomycin-induced NF-kB reporter in 697 B cells, retest. shares compounds with 697 NFkB inh. 697 B-cell NF-kB luciferase, 16 h. inhibition, % at 4 µM. hit rate 35% among 2,000; in the data active means inhibition mostly above about 28%, no sharp cut-off; inactive means mostly below about 22%
Mdm2 MdmX conf: confirmation of human Mdm2/MdmX interaction inhibitors; hit rate 55% among 10,000; shares compounds with Mdm2-MdmX inh; Mdm2-MdmX binding, luminescent assay; AID 489028; inhibition, % at 8 µM; in the data active means inhibition above about 40%
Full FLuc ctr: inhibits full-length luciferase, flagging false Mdm2/MdmX hits. inhibition, % at 8 µM. hit rate 77% among 6,200. SaOS-2 full-length luciferase counterscreen, luminescence. shares compounds with Mdm2-MdmX inh;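 active means mean inhibition at 8 µM reaching about 37%, which flags the compound as non-specific, limit read from the data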;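 further: p53-null SaOS-2 cells with luciferase driven by a doxycycline-inducible promoter; compound on cells about two nights before reading with doxycycline added after day one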
Gli-Sufu confirm: confirmation of Gli-SUFU pathway antagonists; shares compounds with Gli-Sufu antag; Sufu-KO-LIGHT cells, Gli luciferase reporter, luminescence; inhibition, % at 5 µM; hit rate 40% among 2,500; AID 602428;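 active means mean inhibition at 5 µM reaching about 45%, limit read from the data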;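 further: plate controls were DMSO-treated cells for no effect and wells lacking cells for full effect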
Gli cytotox: counter-screen for Gli-SUFU antagonists: cytotoxicity | AID 651994 | shares compounds with Gli-Sufu antag | cytotoxicity, % at 5 µM | hit rate 32% among 2,500 | Sufu-KO-LIGHT cells cytotoxicity, ATP luminescence;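 active means mean cytotoxicity at 5 µM above about 25%, limit read from the data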;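 further: cells exposed to compound overnight for roughly 16 to 18 hours; plate controls were DMSO wells with cells for no effect and medium without cells for full effect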
Wnt3a cs: inhibits Wnt3a reporter, counter-screen for Gli-SUFU antagonists; shares compounds with Gli-Sufu antag; Wnt-LIGHT cells, Wnt3a-driven luciferase reporter, luminescence; inhibition, % at 6.25 µM; hit rate 20% among 2,500; AID 651995;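 active means mean inhibition above about 25%, limit read from the data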
* = called active by the depositor; ? = inconclusive; · = no result given. Sampled rows, rich in hits. Any-hit rate of the full collection: about 4.1%.

SMILES	Gli-Sufu antag	KLF5 inhibitor	Jurkat NFkB inh	697 NFkB inh	aSyn 5UTR inh	Mdm2-MdmX inh	Jurkat NFkB conf	Gli-Sufu confirm	Gli cytotox	Wnt3a cs	others
Nc1nc(Cl)nc2c1ncn2[C@H]1C[C@H](O)[C@@H](CO)O1	83.5*	18.6	64.5*	57.1*	83.6*	87.1*	41.0	67.8*	25.1*	50.1*	697 NFkB conf=68.2*;Mdm2 MdmX conf=74.2*;Full FLuc ctr=22.0
O=C(NNc1ccnc2cc(Cl)ccc12)C1CCCCC1	76.7*	-22.5	69.1*	-0.5	-1.0	26.3	63.9*	76.1*	35.4*	34.4*
CCN(CC)S(=O)(=O)c1cc(NC(=O)CNc2cccc(S(=O)(=O)N3CCCC3)c2)ccc1C	71.6*	·	57.2*	28.1	55.3	12.7	60.2*	65.8*	30.6*	18.6
O=C(Nc1ccccc1F)Nc1cc(S(=O)(=O)N2CCOCC2)ccc1N1CCCC1	3.1	-12.9	-12.3	6.4	-43.5	20.7	·	·	·	·
Cc1cc(C(F)(F)F)n2ncc(-c3ccc(F)cc3)c2n1	-1.4	-8.9	-7.8	17.3	17.9	8.2	·	·	·	·
CCOc1ccccc1CNS(=O)(=O)c1ccc(-c2cnc(C3CC3)o2)cc1	54.6	34.8	57.5*	-58.5	74.3*	60.5*	55.0*	55.4*	58.6*	-57.8	Mdm2 MdmX conf=60.0*;Full FLuc ctr=83.6*
CCn1nc(C)c(CNC(=O)c2ccc(OC3CCN(Cc4ccccn4)CC3)cc2)c1C	64.5*	0.2	65.0*	11.1	0.7	1.6	56.8*	65.7*	33.2*	37.9*
C/C(=N\NC(=O)C1COc2ccccc2O1)c1ccccn1 (stereo not given)	89.0*	-14.9	72.9*	-3.3	98.2*	41.1	12.2	73.0*	44.3*	52.8*
Nc1[nH]n(-c2ccccc2)c(=O)c1N=Nc1ccc2c(c1)OCCO2	-127.8	-124.9	-194.0	-311.7	-24.8	-156.8	-100.2	·	·	·	697 NFkB conf=-195.6
Cc1ccc(C(CNS(=O)(=O)c2cc(F)ccc2F)N2CCN(C)CC2)cc1 (stereo not given)	3.0	·	-1.9	3.3	-21.1	-9.7	·	·	·	·
Cc1cc(NC(=O)CSc2ccc(-c3nc4cc(C)c(C)cc4[nH]3)cn2)no1	96.6*	-147.2	-174.8	-32.1	-99.9	5.9	-85.8	21.0	26.9*	-205.6
COc1ccc(N2CCc3c(C)nc4c(OC)cc(OC)cc4c32)cc1	54.5	-43.5	51.3*	-24.1	6.9	50.5*	9.7	27.5	4.8	-42.4	Mdm2 MdmX conf=33.6
CN(C)CCn1c2ccccc2c2nc3ccc([N+](=O)[O-])cc3cc21	51.7	-0.5	60.1*	-316.7	103.7*	100.3*	9.5	39.9	10.3	-162.4	697 NFkB conf=-296.7;Mdm2 MdmX conf=83.6*;Full FLuc ctr=59.7*
CC1(c2ccc3ccccc3c2)NC(=O)N(CC(=O)N2CCN(Cc3ccc(C#N)cc3)CC2)C1=O (stereo not given)	67.5*	·	57.9*	48.2*	·	9.7	67.7*	71.5*	21.4	32.2*	697 NFkB conf=103.2*
CSCCC(NS(=O)(=O)c1ccc(Br)cc1)C(=O)OCC(=O)NC1CC1 (stereo not given)	51.4	-35.5	-2.3	7.2	10.3	14.9	·	17.2	15.8	3.3
Cc1cc(/C=N/n2cnnc2)c(C)n1-c1ccc(OCc2ccc(Cl)cc2Cl)cc1	82.3*	57.3	70.2*	40.2*	113.1*	73.6*	32.4	81.6*	34.7*	67.9*	697 NFkB conf=12.7;Mdm2 MdmX conf=31.3
O=C(CNC(=O)c1ccccc1F)NCCOc1ccccc1Cl	-1.1	-2.1	5.4	-20.6	20.6	1.3	·	·	·	·
CC(C)(C)Nc1ncnc2c1cnn2-c1ccccc1	-125.2	·	-173.2	-217.9	-104.0	-97.7	-127.2	·	·	·
COc1ccc(C)cc1NS(=O)(=O)c1ccc(-c2cnc(C3CC3)o2)cc1	65.5*	60.6	65.6*	-272.4	102.2*	82.6*	68.3*	62.1*	65.8*	14.8	697 NFkB conf=-213.2;Mdm2 MdmX conf=52.0*;Full FLuc ctr=111.4*
O=C(O)C(CCC(C(=O)O)c1ccccc1)c1ccccc1 (stereo not given)	3.8	·	·	·	·	·	·	·	·	·
CCCC(=O)Nc1ccc(-c2nc3cc(C)ccc3o2)cc1	-93.5	-35.6	-168.5	-379.2	-149.2	-296.9	-96.4	·	·	·	697 NFkB conf=-363.2
CCCCC[n+]1cccc2c3ccccc3ccc21	73.8*	48.6	52.2*	60.1*	26.4	49.5	46.4	84.8*	27.3*	32.6*	697 NFkB conf=42.4*
COc1ccc(-c2nc(CS(=O)(=O)CC(=O)NCCCN3CCN(C)CC3)c(C)o2)cc1	53.4	-1.5	-14.3	-60.9	-0.1	-18.7	·	11.3	10.3	-2.2
COc1ccccc1/C=C/C(=O)NCCc1ccccn1	-4.6	-103.5	-51.0	-41.8	-91.7	-27.1	·	·	·	·
CC(=O)c1csc(COc2ccc(Cl)cc2)n1	-71.7	-168.0	-109.6	-371.5	-31.5	-38.7	·	·	·	·	697 NFkB conf=-209.7
SMILES	Gli-Sufu antag	KLF5 inhibitor	Jurkat NFkB inh	697 NFkB inh	aSyn 5UTR inh	Mdm2-MdmX inh	Jurkat NFkB conf	Gli-Sufu confirm	Gli cytotox	Wnt3a cs	others
CC(C)Nc1ncnc2c1cnn2-c1ccc(Cl)cc1	-94.7	-81.9	-202.3	-422.1	?	14.8	-184.2	·	·	·	697 NFkB conf=-446.1
O=C(NC1CCN(Cc2ccccc2)CC1)c1ccc2c(c1)[nH]c(=O)n2Cc1ccc(F)cc1	52.9	-21.8	64.1*	-7.6	14.4	40.6	34.7	28.0	20.6	17.1
Cc1ccc(-n2nc3c(c2NC(=O)c2ccc(S(=O)(=O)N4CCOCC4)cc2)CSC3)c(C)c1	-1.6	-24.5	11.1	-4.2	·	5.2	·	·	·	·
CCOC(=O)[C@@H]1[C@H]2COc3cc(OC)ccc3[C@@H]2N2C(=O)N(c3ccccc3)C(=O)[C@@]12C	-4.9	·	-4.4	2.0	·	0.5	·	·	·	·
COc1ccc(/C=N/NC(=S)Nc2ccccc2[N+](=O)[O-])cc1O	23.9	-66.2	·	·	-131.0	·	·	·	·	·
Cc1ncoc1C(=O)NC1CCCc2c1cnn2-c1ccc(C(C)(C)C)cc1 (stereo not given)	51.8	0.9	59.6*	27.5	-12.1	15.4	59.0*	45.1*	23.1	5.8
CCOc1cc(S(=O)(=O)NCc2ccncc2)ccc1Cl	78.5*	-5.5	64.9*	58.5*	9.7	33.8	68.5*	78.7*	41.7*	1.9	697 NFkB conf=98.5*
C/C(=N\Nc1ccc(C(=O)O)cc1)c1ccc(Br)cc1	-14.9	-7.5	-56.3	-345.3	-3.6	-115.3	·	·	·	·	697 NFkB conf=-300.5
